Measurements reported in the supplement of paper PMC10849652.
About 8,800 targets were measured; listed, in parts, are those with a hit and a random draw of the rest. About 0.5% of all pairs of compound and target were hits.

What was measured:
Test in all cases: log2 fold change, soluble protein after heating vs DMSO (PISA); higher = thermal stabilisation; K562 lysate, 10 uM; active = over 0.2 and 3.5 SD of the protein, either way, in both replicates (recomputed)
ibrutinib = compound: C=CC(=O)N1CCC[C@@H](n2nc(-c3ccc(Oc4ccccc4)cc3)c3c(N)ncnc32)C1 [ibrutinib]
Summary of the method: (§1)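 Soluble protein was defined as the supernatant remaining after 21,000xg for 90 min, following pooling of heated aliquots and adjustment to 0.5% NP-40 at 4°C. Before that, crude K562 extract at 1 mg/mL protein in PBS pH 7.4 with 1 mM MgCl2 was treated with 10 μM compound for 30 min and heated for 3 min across 48°C-58°C. Quantification used TMTpro 16plex LC-MS/MS with channel sums equalised, and values are log-two fold changes in thermal stability relative to solvent controls from duplicates.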

[1] = compound: CC(=O)c1cnc2ccc(-c3cc(Cl)c(O)c(Cl)c3)nc2c1N[C@H]1CC[C@H](CN(C)C)CC1
Summary of the method: as §1

ralimetinib = compound: CC(C)(C)Cn1c(N)nc2ccc(-c3[nH]c(C(C)(C)C)nc3-c3ccc(F)cc3)nc21 [ralimetinib]
Summary of the method: as §1

[2] = compound: CC(C)(O)CC(=O)NCCn1ccc2ncnc(Nc3ccc(Oc4cccc(C(F)(F)F)c4)c(Cl)c3)c21
Summary of the method: as §1

[3] = compound: CC(C)C1=C2N=C(C=C(N2N=C1)NCC3=CC=CC=C3)NCCCCCCN
Summary of the method: as §1

[4] = compound: CC1=C(C(CC(=O)N1)C2=CC=C(C=C2)C(F)(F)F)C(=O)NC3=C(C=C4C(=C3)C=NN4)F
Summary of the method: as §1

[5] = compound: CC1=C(C=C(C=C1)NC(=O)C2=CC(=CC=C2)C(C)(C)C#N)NC3=CC4=C(C=C3)N=CN(C4=O)C
Summary of the method: as §1

[6] = compound: CC1=C(C=C(C=C1)NC(=O)C2=CC(=CC=C2)N(C)C)NC(=O)C3=CC=C(C=C3)O
Summary of the method: as §1

[7] = compound: CC1=CC=C(C=C1)SC2=C3C=C(SC3=CN=C2)C(=O)N
Summary of the method: as §1

[8] = compound: CC1=C(C2=C(C=C1)C(=O)C3=CC=CC=C3N2CCCN)C
Summary of the method: as §1

Measured: log2 fold change

CEP295 isoform 3 (UniProt Q9C0D2)
inactive: ibrutinib -0.182 | [1] -0.048 | ralimetinib 0.005 | [2] 0.009 | [3] -0.019 | [4] 0.02 | [5] 0.041 | [6] 0 | [7] 0.053

C8orf37 (UniProt Q96NL8)
Chain of UniProt Q96NL8 (Q96NL8 whole entry, looked up): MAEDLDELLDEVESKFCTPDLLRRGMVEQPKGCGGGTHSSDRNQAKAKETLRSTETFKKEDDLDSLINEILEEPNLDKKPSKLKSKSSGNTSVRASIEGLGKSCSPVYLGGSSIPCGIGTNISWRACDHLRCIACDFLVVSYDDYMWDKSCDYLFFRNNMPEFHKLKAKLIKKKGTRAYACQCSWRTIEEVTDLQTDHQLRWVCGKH
inactive: ibrutinib 0.214 | [1] -0.037 | ralimetinib -0.004 | [2] 0.031 | [3] -0.038 | [8] -0.006 | [5] 0.089 | [6] 0.031 | [7] -0.089

C1orf112 (UniProt Q9NSG2)
Chain of UniProt Q9NSG2 (Q9NSG2 whole entry, looked up): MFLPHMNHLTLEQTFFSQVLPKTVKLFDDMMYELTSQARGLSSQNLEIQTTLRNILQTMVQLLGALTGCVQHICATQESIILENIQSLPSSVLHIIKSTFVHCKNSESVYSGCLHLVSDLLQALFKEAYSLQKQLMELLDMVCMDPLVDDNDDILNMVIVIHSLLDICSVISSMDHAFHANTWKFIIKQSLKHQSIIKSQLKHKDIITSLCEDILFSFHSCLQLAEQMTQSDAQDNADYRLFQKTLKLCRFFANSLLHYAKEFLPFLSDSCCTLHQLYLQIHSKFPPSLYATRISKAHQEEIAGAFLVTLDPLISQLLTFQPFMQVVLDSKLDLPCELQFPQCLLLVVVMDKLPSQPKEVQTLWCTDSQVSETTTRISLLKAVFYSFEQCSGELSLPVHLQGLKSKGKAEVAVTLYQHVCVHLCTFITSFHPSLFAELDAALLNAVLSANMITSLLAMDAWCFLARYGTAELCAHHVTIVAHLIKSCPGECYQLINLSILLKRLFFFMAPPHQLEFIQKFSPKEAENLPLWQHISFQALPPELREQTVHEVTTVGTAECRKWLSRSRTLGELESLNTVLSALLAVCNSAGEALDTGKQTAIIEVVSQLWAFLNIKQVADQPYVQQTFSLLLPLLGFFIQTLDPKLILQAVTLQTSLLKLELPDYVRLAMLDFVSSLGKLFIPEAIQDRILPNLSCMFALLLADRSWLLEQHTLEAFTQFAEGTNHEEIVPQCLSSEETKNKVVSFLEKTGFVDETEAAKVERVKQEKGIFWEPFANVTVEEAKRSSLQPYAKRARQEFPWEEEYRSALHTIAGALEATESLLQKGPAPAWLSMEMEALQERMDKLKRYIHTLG
inactive: ibrutinib 0.014 | [1] 0.038 | ralimetinib 0.022 | [2] -0.061 | [3] 0.017 | [4] 0.067 | [8] -0.085 | [5] -0.029 | [6] 0.036 | [7] 0.091

BTAF1 (UniProt O14981)
Chain of UniProt O14981 (O14981 whole entry, looked up): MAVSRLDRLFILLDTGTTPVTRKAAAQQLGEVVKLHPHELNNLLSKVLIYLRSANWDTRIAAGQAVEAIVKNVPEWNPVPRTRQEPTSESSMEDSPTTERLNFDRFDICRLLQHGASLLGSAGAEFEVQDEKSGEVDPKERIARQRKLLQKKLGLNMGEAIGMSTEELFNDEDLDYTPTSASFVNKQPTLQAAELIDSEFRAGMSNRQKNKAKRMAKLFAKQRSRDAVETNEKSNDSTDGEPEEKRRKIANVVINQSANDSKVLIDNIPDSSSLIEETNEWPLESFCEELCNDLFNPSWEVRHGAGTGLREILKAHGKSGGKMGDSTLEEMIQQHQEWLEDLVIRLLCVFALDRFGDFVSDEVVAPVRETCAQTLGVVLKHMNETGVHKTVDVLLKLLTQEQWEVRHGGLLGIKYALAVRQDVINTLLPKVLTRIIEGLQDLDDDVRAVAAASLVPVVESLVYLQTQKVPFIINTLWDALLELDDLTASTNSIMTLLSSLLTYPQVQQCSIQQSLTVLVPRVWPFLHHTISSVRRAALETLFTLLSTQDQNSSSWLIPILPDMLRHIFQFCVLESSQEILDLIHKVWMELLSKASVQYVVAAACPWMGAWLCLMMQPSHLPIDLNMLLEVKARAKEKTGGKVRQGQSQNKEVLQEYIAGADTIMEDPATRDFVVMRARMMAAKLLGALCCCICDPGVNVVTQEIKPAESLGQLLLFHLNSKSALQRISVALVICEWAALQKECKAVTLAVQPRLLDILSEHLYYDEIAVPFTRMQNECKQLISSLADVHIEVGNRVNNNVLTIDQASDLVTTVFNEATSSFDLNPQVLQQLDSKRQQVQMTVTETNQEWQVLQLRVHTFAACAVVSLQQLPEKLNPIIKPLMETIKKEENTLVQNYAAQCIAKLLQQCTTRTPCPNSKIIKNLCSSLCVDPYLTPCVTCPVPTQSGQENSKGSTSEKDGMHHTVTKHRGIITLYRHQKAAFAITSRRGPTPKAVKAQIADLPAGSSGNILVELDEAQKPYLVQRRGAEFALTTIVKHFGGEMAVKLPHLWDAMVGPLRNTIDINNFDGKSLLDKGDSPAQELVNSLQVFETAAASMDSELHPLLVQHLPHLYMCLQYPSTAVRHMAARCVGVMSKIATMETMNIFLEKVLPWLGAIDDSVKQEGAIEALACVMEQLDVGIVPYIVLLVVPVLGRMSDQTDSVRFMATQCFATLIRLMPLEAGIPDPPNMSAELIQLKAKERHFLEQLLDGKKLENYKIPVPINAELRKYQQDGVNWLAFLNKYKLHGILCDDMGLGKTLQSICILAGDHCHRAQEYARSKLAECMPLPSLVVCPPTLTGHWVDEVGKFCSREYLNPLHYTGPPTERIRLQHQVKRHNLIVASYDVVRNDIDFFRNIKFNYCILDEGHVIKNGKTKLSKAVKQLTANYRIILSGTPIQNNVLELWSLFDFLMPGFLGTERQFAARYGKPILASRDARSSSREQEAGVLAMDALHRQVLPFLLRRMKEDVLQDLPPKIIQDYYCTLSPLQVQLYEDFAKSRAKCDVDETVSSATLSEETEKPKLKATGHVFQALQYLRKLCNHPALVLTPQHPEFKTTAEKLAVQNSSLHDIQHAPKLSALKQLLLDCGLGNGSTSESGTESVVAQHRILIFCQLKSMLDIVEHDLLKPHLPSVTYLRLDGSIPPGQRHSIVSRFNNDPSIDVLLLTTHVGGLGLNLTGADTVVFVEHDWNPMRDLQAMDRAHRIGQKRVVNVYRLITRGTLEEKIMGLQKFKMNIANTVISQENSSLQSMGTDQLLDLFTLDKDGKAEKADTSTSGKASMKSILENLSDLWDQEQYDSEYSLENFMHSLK
inactive: ibrutinib -0.016 | [1] -0.003 | ralimetinib 0.01 | [2] -0.008 | [3] 0.003 | [4] 0.018 | [8] 0.023 | [5] 0 | [6] 0.025 | [7] -0.012

CCDC47 (UniProt Q96A33)
inactive: ibrutinib 0 | [1] 0.002 | ralimetinib 0.01 | [2] -0.063 | [3] -0.042 | [4] 0.044 | [8] -0.002 | [5] 0.041 | [6] 0.045 | [7] -0.013

BLM (UniProt P54132)
inactive: ibrutinib 0.128 | [1] 0.026 | ralimetinib -0.015 | [2] 0.031 | [3] -0.005 | [4] -0.019 | [8] 0.03 | [5] -0.058 | [6] 0.019 | [7] 0.036

BAG4 (UniProt O95429)
active: [5] -0.375
inactive: ibrutinib 0.082 | [1] 0.005 | ralimetinib -0.009 | [2] 0.02 | [3] -0.035 | [4] -0.014 | [8] 0 | [6] -0.021 | [7] -0.017

CARHSP1 (UniProt H3BNU9)
inactive: ibrutinib 0.147 | [1] -0.005 | [4] -0.107 | [7] 0.107

CARNMT1 (UniProt Q8N4J0)
inactive: ibrutinib -0.014 | [1] -0.003 | ralimetinib -0.007 | [2] -0.056 | [3] -0.041 | [4] 0.004 | [8] -0.014 | [5] 0.082 | [6] -0.043 | [7] -0.006

CDC16 (UniProt Q13042)
inactive: ibrutinib 0.02 | [1] 0.019 | ralimetinib 0.025 | [2] -0.022 | [3] 0.012 | [4] -0.006 | [8] 0.04 | [5] -0.029 | [6] -0.005 | [7] 0.025

C18orf25 isoform 2 (UniProt Q96B23)
Chain of UniProt Q96B23 (Q96B23 whole entry, looked up): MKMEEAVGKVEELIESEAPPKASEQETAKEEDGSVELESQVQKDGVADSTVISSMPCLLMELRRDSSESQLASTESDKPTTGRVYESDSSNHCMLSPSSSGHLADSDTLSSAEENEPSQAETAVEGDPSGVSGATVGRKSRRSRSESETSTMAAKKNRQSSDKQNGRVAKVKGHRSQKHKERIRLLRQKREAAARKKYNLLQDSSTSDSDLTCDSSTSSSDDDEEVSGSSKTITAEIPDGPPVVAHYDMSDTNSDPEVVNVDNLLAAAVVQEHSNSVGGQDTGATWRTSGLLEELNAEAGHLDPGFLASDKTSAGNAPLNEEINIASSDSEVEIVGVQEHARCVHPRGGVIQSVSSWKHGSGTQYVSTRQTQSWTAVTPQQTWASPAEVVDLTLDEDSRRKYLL
inactive: ibrutinib 0.126 | [1] 0.1 | ralimetinib -0.065 | [2] -0.027 | [3] -0.013 | [4] -0.088 | [8] 0.015 | [6] -0.017 | [7] -0.076

AUH (UniProt Q13825)
inactive: ibrutinib 0.024 | [1] 0.103 | ralimetinib -0.161 | [2] -0.003 | [3] 0.011 | [8] -0.304 | [5] 0.015 | [6] -0.132 | [7] -0.058

BCKDK (UniProt O14874)
inactive: ibrutinib 0.048 | [1] 0.049 | ralimetinib 0.137 | [2] -0.017 | [3] -0.001 | [4] -0.048 | [8] 0.004 | [5] -0.088 | [6] 0.067 | [7] 0.059

C5orf51 (UniProt A6NDU8)
inactive: ibrutinib 0.052 | [1] -0.008 | ralimetinib 0.001 | [2] -0.027 | [3] 0.014 | [4] -0.005 | [8] 0.004 | [5] 0.042 | [6] 0.042 | [7] -0.001

ATF7IP2 (UniProt Q5U623)
inactive: ibrutinib 0.054 | [1] -0.03 | ralimetinib 0.045 | [2] -0.201 | [3] 0.058 | [4] -0.056 | [5] 0.097 | [6] -0.04 | [7] -0.088

BICRA (UniProt Q9NZM4)
Chain of UniProt Q9NZM4 (Q9NZM4 whole entry, looked up): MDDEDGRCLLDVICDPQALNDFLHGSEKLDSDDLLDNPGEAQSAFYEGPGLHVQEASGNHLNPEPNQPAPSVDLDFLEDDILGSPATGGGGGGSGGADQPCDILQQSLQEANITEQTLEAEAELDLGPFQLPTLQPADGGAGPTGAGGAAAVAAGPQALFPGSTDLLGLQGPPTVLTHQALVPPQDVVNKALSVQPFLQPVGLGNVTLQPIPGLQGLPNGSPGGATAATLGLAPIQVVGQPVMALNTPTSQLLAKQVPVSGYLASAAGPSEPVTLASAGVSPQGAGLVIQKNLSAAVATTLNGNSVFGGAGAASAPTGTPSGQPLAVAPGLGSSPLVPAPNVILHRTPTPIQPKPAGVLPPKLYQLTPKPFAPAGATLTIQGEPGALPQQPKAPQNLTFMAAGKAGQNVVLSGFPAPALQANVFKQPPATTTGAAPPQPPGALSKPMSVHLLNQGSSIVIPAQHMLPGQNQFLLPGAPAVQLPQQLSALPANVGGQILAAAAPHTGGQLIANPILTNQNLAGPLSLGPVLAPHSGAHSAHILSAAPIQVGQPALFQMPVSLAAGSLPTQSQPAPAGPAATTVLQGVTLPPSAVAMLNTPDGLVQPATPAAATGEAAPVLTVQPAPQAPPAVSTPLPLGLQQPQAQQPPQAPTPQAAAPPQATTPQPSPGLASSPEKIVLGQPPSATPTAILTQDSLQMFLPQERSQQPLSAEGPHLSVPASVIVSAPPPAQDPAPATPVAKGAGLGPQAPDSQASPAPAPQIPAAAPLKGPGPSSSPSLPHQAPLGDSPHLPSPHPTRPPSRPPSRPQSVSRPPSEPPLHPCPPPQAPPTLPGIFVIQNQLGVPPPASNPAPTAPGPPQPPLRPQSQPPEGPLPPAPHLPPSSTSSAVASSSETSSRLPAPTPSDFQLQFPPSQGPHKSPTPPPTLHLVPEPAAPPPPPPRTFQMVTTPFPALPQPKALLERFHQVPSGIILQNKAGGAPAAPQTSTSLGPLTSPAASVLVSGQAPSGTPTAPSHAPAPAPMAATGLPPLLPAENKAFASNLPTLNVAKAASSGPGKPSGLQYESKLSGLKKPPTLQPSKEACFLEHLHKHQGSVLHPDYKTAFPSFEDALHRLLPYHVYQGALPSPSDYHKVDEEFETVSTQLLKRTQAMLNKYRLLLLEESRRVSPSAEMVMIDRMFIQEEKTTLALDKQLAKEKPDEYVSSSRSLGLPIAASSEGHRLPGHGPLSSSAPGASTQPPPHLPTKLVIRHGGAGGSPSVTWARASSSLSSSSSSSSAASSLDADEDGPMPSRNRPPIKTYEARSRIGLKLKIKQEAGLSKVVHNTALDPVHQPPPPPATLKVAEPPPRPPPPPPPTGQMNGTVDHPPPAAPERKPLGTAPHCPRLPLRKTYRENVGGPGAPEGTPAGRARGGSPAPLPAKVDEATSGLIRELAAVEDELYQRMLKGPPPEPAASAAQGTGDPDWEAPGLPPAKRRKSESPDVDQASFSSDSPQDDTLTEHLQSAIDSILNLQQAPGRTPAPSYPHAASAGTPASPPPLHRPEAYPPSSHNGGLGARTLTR
inactive: ibrutinib -0.053 | [1] -0.093 | ralimetinib -0.138 | [2] -0.271 | [3] 0.102 | [8] -0.168 | [5] -0.012 | [6] -0.003 | [7] -0.156

BTRC (UniProt Q9Y297)
inactive: ibrutinib 0.026 | [1] 0.012 | ralimetinib 0.068 | [2] -0.033 | [3] 0.045 | [4] 0.015 | [6] 0.075 | [7] -0.002

C19orf54 (UniProt Q5BKX5)
inactive: ibrutinib 0.041 | [1] 0.003 | ralimetinib -0.018 | [2] -0.055 | [3] 0.028 | [4] 0.012 | [8] 0.06 | [5] -0.041 | [6] 0.013 | [7] 0.063

C6orf120 (UniProt Q7Z4R8)
inactive: ibrutinib 0.013 | [1] -0.017 | [3] -0.003 | [8] 0.015 | [7] 0.126

CDK11A (UniProt Q9UQ88)
active: [1] 0.414
inactive: ibrutinib 0.022 | ralimetinib 0.003 | [2] 0.056 | [3] -0.036 | [4] -0.03 | [8] -0.022 | [5] 0.002 | [6] 0.025 | [7] -0.014

CAPNS1 (UniProt U3KPR7)
inactive: ibrutinib 0.034 | [1] -0.007 | [4] 0.155 | [7] 0.099

ATE1 (UniProt O95260)
inactive: ibrutinib 0.081 | [1] -0.025 | [5] -0.101 | [7] -0.022

CARD11 (UniProt Q9BXL7)
inactive: ibrutinib -0.097 | [1] -0.023 | ralimetinib -0.02 | [2] 0.003 | [3] -0.075 | [4] -0.041 | [8] 0.025 | [5] 0.01 | [6] 0.051 | [7] -0.143

BCR (UniProt P11274)
inactive: ibrutinib -0.026 | [1] 0.037 | ralimetinib 0.025 | [2] -0.025 | [3] 0.014 | [4] -0.001 | [8] -0.032 | [5] 0.025 | [6] 0 | [7] 0.017

AURKAIP1 (UniProt Q9NWT8)
inactive: ibrutinib -0.055 | [1] -0.095 | ralimetinib -0.363 | [2] -0.222 | [3] 0.021 | [4] 0.029 | [8] -0.012 | [5] 0.135 | [7] -0.013
active: [6] -0.417

BUD13 (UniProt Q9BRD0)
inactive: ibrutinib 0.07 | ralimetinib 0.033 | [2] 0.034 | [3] -0.051 | [4] -0.051 | [8] -0.219 | [5] 0.013 | [6] -0.013

CHCHD7 isoform 4 (UniProt Q9BUK0)
inactive: ibrutinib -0.109 | [1] 0.008 | ralimetinib -0.038 | [2] -0.014 | [4] 0.116 | [8] 0.002 | [5] -0.025 | [6] 0.024 | [7] -0.061

BCKDHB (UniProt P21953)
inactive: ibrutinib -0.102 | [1] 0.025 | ralimetinib 0.003 | [2] -0.01 | [3] -0.037 | [4] 0.016 | [8] -0.022 | [5] -0.078 | [6] 0.071 | [7] 0.024

CCDC85B (UniProt Q15834)
Chain of UniProt Q15834 (Q15834 whole entry, looked up): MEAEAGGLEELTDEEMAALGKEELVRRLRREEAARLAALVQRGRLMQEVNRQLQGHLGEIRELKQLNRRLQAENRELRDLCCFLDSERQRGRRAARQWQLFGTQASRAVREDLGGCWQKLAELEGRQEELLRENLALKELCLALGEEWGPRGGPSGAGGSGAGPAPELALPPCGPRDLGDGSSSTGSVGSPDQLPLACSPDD
inactive: ibrutinib 0.215 | [1] -0.248 | ralimetinib -0.001 | [2] 0.05 | [3] 0.056 | [8] 0.004 | [5] -0.016 | [6] -0.163 | [7] 0.014

CEP41 (UniProt Q9BYV8)
inactive: ibrutinib 0.014 | [1] 0.045 | [3] 0.021 | [4] -0.025 | [8] 0.095 | [5] 0.011 | [7] -0.031

ATXN2 (UniProt Q99700)
inactive: ibrutinib -0.007 | [1] -0.011 | ralimetinib -0.002 | [2] 0 | [3] 0.016 | [4] 0.013 | [8] -0.022 | [5] -0.02 | [6] 0.041 | [7] -0.021

CCNA2 (UniProt P20248)
inactive: ibrutinib 0.005 | [1] 0.16 | ralimetinib -0.003 | [2] -0.013 | [3] 0.022 | [4] 0.003 | [8] 0.008 | [5] 0.047 | [6] 0.007 | [7] -0.029
